Pf growth 96h: P. falciparum growth inhibition at 96 hours; AID 504834; Potency, µM (titrated, usually from 28.7 µM), for inactives: at the highest dose activity change, negative = inhibition, most hits filed as inhibitors; P. falciparum luciferase reporter growth, 96 h; 6.9% of 320,000 active; further: potency means the concentration at half of the fitted maximal effect; on the % scale 0 is the no-effect control and ±100 the full control effect
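96 h incubation, 37 C, 5% CO2, of luciferase-reporter P. falciparum-infected RBCs (2% hematocrit, 0.05% parasitemia final) with test compounds; endpoint luminescence.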
CHX counter: counter-screen for Shiga toxin inhibitors: cycloheximide protein synthesis inhibition; cell reporter, cycloheximide protein synthesis inhibition counterscreen; 12% of 300,000 active; max response, %; AID 2314; in the data active means max response mostly above about 13%, no sharp cut-off; inactive means mostly below about 14%; further: read at 38.3 µM for the half of the compounds with a filed dose; 0% is about no effect
AMA1 RON2 block: disrupts binding of P. falciparum AMA1 to RON2; Potency, µM (titrated, usually from 58.2 µM), for inactives: at the highest dose activity change, negative = inhibition, hits mostly inhibitors; AID 720542; AlphaScreen AMA1-biotinylated RON2 peptide binding; 0.2% of 360,000 active;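 further: potency means the concentration at half of the fitted maximal effect; 0% = vehicle wells and -100% = peptide control; nearly all actives have a fitted effect of over 45% in size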
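AMA1 (3D7) with his tag at 25 nM final met compounds first, then biotinylated RON2 peptide at 25 nM; detection used donor plus acceptor beads, 10 µg/mL apiece, read by AlphaScreen after 30 min at room temperature.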
Pf growth 48h: P. falciparum growth inhibition at 48 hours (one generation) | P. falciparum luciferase growth in erythrocytes, 48 h | Potency, µM (doses to about 28.7 µM), without a hit: at the highest dose activity change, negative = inhibition, hits mostly inhibitors | 5.9% of 310,000 active | AID 504832; further: potency means the concentration at half of the fitted maximal effect; on the % scale 0 is the no-effect control and ±100 the full control effect
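Erythrocytes infected with P. falciparum carrying an integrated firefly luciferase reporter (2% hematocrit, 0.1% parasitemia final) were exposed to compounds in RPMI 1640 with 0.5% Albumax at 37 C, 5% CO2. Growth inhibition was scored as reduced luminescence.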
SARS PLP yeast: blocks SARS-CoV papain-like protease in a yeast assay | S. cerevisiae expressing SARS-CoV PLpro, growth rescue | Potency, µM (titrated, usually from 32.9 µM), for inactives: at the highest dose activity, positive = growth rescue, hits mostly activators | 0.19% of 330,000 active | AID 485353; calls by dose curve; further: potency means the concentration at half of the fitted maximal effect; 0% is about no effect; nearly all actives have a fitted effect of over 55% in size
Shiga inhibitor: inhibitors of Shiga toxin in Vero cells | Vero cells, Shiga toxin protein synthesis inhibition reporter | inhibition, % at 38.7 µM | 9.2% of 290,000 active | AID 2315; in the data active means inhibition mostly above about 28%, no sharp cut-off; inactive means mostly below about 43%; further: 0% is about no effect
* hit, by the source's call; i = inactive; ? = inconclusive; / = no result given; + = active, no number; [ ] = remark or other dose. Compounds with a hit are over-represented: about 19% of the library has one in this group of screens. Unless noted, the call rests on the fitted dose curve; in most records, active means well fitted curve in the direction sought with a large enough effect; inconclusive means small, poorly fitted or top-dose-only effect, or another doubt; inactive means no such curve, though single readings can be large; an effect the other way counts as inactive or inconclusive.

SMILES	Pf growth 96h	CHX counter	AMA1 RON2 block	Pf growth 48h	SARS PLP yeast	Shiga inhibitor
COc1ccc(C2/C=C\CN(Cc3ccccc3)C(C)C(=O)N2Cc2ccc(F)cc2)cc1 (centres undefined)	/	36*	/	/	/	62*
N#CCOc1coc(CN2CCN(c3ccccc3)CC2)cc1=O	-17%	-3	1%	10%	-2%	-6
COCC(=O)Nc1nc2ccccc2s1	32%	29*	8%	47%	/	50*
CCOC(=O)N1CCC(N2C(=O)c3ccc(C(=O)Nc4cccc(OC)c4)cc3C2=O)CC1	-3%	-3	-8%	12%	1%	-2
COC(=O)[C@@]12CCCN1[C@H](c1ccc(-c3ccccc3)cc1)[C@@H]1C(=O)N(C)C(=O)[C@@H]12	?	/	1%	7.4µM*	4%	/
O=C(Nc1ccccc1O)c1cc2cc(Br)ccc2oc1=O	5%	28*	-1%	-5%	-1%	114*
CCOCCOC(=O)C1=C(C)Nc2ccc(C)cc2S1	45%	22*	0%	?	-7%	50
CCOC(=O)C1=C(C)Nc2ccccc2S1	-5%	23*	4%	58%	-1%	31*
CCOC(=O)c1cnc2cc3c(cn2c1=O)CCCC3	?	28*	0%	176%	2%	55*
CC(C)CNc1c2c(nc3ccccc13)CCC2	?	1	-1%	10µM*	15%	-4
Cc1ccc(-c2cc(C(=O)N3CCC(C)CC3)c3ccccc3n2)cc1	?	17*	5%	-5%	-4%	2
COc1ccc(-c2nc(C#N)c(N3CCC(C)CC3)o2)cc1	-9%	16*	-19%	-11%[0.00184 µM]	1%	13
O=C1C=C(c2cccs2)CC(c2cccs2)C1n1cnc([N+](=O)[O-])c1 (centres undefined)	/	-2	-1%	?	3%	-14
Cc1ccc(/C=C2\Oc3c(ccc(O)c3CN3CCN(C)CC3)C2=O)cc1	?	0	-10%	?	1%	22
CCOc1ccc2c(c1)-c1c(ssc1=S)C(C)(C)N2C	/	20	10µM*	24%	-15%	80
CCOC(=O)COc1c(/C=N\O)cc(Cl)cc1OC	23%	6	4%	6%	-5%	16
COc1ccccc1CN(C)CC(=O)Nc1ccc(Cl)cc1C(F)(F)F	?	15*	0%[11.6 µM]	2%	-16%	13
O=C(Nc1nc(-c2ccccn2)cs1)c1cc2ccccc2o1	?	42*	-73%	?	-30%	58*
N#Cc1nc(-c2ccc(OCc3ccccc3)cc2)oc1NCc1cccnc1	?	2	?	?	4%	40
CCC/C(=N\NC(=O)C1CC1)c1ccccc1	/	/	22%	/	/	/
Cc1cc(C)cc(NCc2cc(=O)oc3cc(-c4ccccc4)c(O)cc23)c1	2.3µM*	-1	16%	4.7µM*	-21%	-17
CC(C)(C)C(=O)OCc1nc(-c2ccc3c(c2)OCCO3)cs1	162%	54*	14%	91%	6%	114*
CSc1ccc(C(=O)C2CCCN(Cc3cccn3-c3cccnc3)C2)cc1 (centres undefined)	11%	-2	-24%	10µM*	-2%	-7
CNC(=O)CO/N=C/c1ccc(N(C)C)cc1	77%	22*	6%	24%	0%	29*
COc1cccc(OCc2nc3ccccc3c(=O)n2N)c1	1%	27*	12%	68%	-1%	84*
SMILES	Pf growth 96h	CHX counter	AMA1 RON2 block	Pf growth 48h	SARS PLP yeast	Shiga inhibitor
Cc1ccc(Nc2nc3ccccc3c(=O)[nH]2)cc1C	0%	37*	0%	?	2%	36*
O=C(Nc1ccccc1)c1cc(C2COCCN2C(=O)CCCc2ccccc2)on1 (centres undefined)	/	/	-2%	/	/	/
O=C(c1ncn[nH]1)N1CCN(c2nc(-c3ccccc3)cs2)CC1	/	15*	56%	71%	-10%	49
COc1cccc2cc(C(=O)NC(C)C3CCCO3)c(=O)oc12 (centres undefined)	/	45*	10%	68%	-1%	63*
COc1cc2c(C(=O)Nc3ccccc3F)cn(C)c(=O)c2cc1OC	8.3µM*	-4	1%	-17%[0.00184 µM]	-1%	14
Cc1ccc(Cl)c(OCC(=O)Nc2cc(S(=O)(=O)N3CCOCC3)ccc2N2CCCC2)c1	8.3µM*	-1	-18%	12µM*	8%	-7
Cc1ccc(C)n1-c1ccc(N2CCOCC2)c([N+](=O)[O-])c1	?	-1	-6%	?	0%	23
CC(C)(C)NC(=O)C(c1ccc(O)cc1)N(Cc1ccccc1)C(=O)CCC(=O)Nc1nccs1 (centres undefined)	-6%	-3	-11%	-3%	-1%	-7
COc1cc(CN2CCC(CO)(Cc3cccc(C(F)(F)F)c3)CC2)ccc1F	4.1µM*	0	3%	6.6µM*	3%	-8
COc1ccc(Cc2nnc(N/N=C/c3ccc(C)o3)[nH]c2=O)cc1	3%	4	23%	0%	0%	-10
OC[C@H]1O[C@H](OC[C@H]2OC(O)[C@H](O)[C@@H](O)[C@@H]2O)[C@H](O)[C@@H](O)[C@@H]1O (some centres undefined)	23%	/	-9%	-4%	/	/
CC(=O)c1cccc(OCc2cc(C(=O)N(C)C(C)c3ccccn3)no2)c1 (centres undefined)	44%	8	18%	4%	2%	17
COc1ccc(Nc2ccc3nnc(-c4ccc(Br)cc4)n3n2)cc1	23%	-4	/	?	-4%	-8
O=C(Nc1ccc(F)cc1)c1ccccc1NC(=O)C1CCCCC1C(=O)O (centres undefined)	/	/	9%	/	/	/
CCOC(=O)C1CCN(C(=O)c2cc3cc4ccc(C)cc4nc3o2)CC1	23%	30*	-5%	84%	-7%	45*
CCNC(=O)c1ccc(-n2nc(C(F)(F)F)c3c2CCCC3)cc1	7.4µM*	-3	6%	15µM*	-2%	-11
CC(=O)N(/C=C1\SC(=S)N(c2ccccc2)C1=O)c1ccccc1	4%	9	-1%	14%	-8%	40
O=C(Nc1ccnn1C1CCN(Cc2ccccc2OC(F)F)CC1)c1cccnc1	?	-2	4%	?	1%	-5
COc1ccc2oc(=N)c(C(=O)Nc3cccc(C)c3C)cc2c1	?	30*	-6%	39%	12%	49*
COCCn1c(=O)c2c(nc3n2CCCN3CCc2ccc(OC)c(OC)c2)n(C)c1=O	?	-3	2%	?	0%	-5
CCc1ccccc1NC(=O)c1ccc(CN2CCC(Cc3ccccc3)CC2)cc1	25%	-3	-7%	1µM*	2%	-9

Assay outcomes deposited in PubChem BioAssay by National Center for Advancing Translational Sciences (NCATS).
